Test results: the supplement of paper PMC11219838

What follows are molecules tested on Caenorhabditis elegans L1 (N2) (assay: survival and reproduction score of C. elegans L1 (0: 0-10 living worms, 1: 11-20, 2: 21-50, 3: >50, 4: overgrown) (score 0-4); higher = more worms, less nematicidal, active = 1 or less; extreme values may be limits of the assay). Conditions: 60 µM; 6 days; temperature: 20 °C.
Procedure, shortened: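 After compound was pinned to 60 µM final (0.6% v/v DMSO) into wells with roughly 20 synchronized C. elegans N2 L1s and E. coli HB101 in liquid NGM, the sealed 96-well plates were shaken at 200 rpm for 6 days at 20 °C. Under a dissection microscope, survival and reproduction were graded ordinally by living worms per well. A grade of 0 stood for 0–10 worms and 4 for overgrown, starved wells; two biological replicates were averaged.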

Structure (SMILES) | survival and reproduction score
CCCC(=O)Nc1ccccc1-c1nc(-c2ccncc2)no1 | 4 (inactive)
COc1ccccc1-c1nnc(SCC(=O)Nc2ccc(Br)cn2)o1 | 4 (inactive)
Fc1ccc(-c2noc(-c3ccc(Br)cc3)n2)cc1 | 0 (active)
COc1ccc(-c2noc(COc3ccc(Cl)c(C)c3)n2)cc1 | 4 (inactive)
CCn1c(C)cc(C(=O)CSc2nnc(-c3ccccc3)o2)c1C | 4 (inactive)
Fc1ccccc1-c1nc(-c2ccccc2)no1 | 0 (active)
CCc1ccc(OCc2nc(-c3ccccn3)no2)cc1 | 3 (inactive)
COc1ccc(-c2nnc(SCC(=O)Nc3c(F)cc(F)cc3Br)o2)cc1 | 4 (inactive)
Cc1cnc(NC(=O)CSc2nnc(-c3cccc(Cl)c3)o2)s1 | 4 (inactive)
Brc1cccc(-c2nc(-c3ccccc3)no2)c1 | 0 (active)
CC(Sc1nnc(-c2ccc(C(C)(C)C)cc2)o1)C(=O)Nc1nccs1 (centres undefined) | 4 (inactive)
Cc1cccc(-c2noc(COc3ccc(Cl)cc3C)n2)c1 | 4 (inactive)
Brc1ccc(-c2nc(-c3ccc4c(c3)OCO4)no2)cc1 | 4 (inactive)
CC(=O)Nc1ccc(-c2nc(-c3ccccc3)no2)cc1 | 4 (inactive)
CCNC(=O)c1ccccc1-c1nc(-c2ccc(OC)cc2)no1 | 4 (inactive)
CCOc1ccccc1NC(=O)CSc1nnc(-c2ccccc2)o1 | 4 (inactive)
COc1cccc(-c2noc(COc3cc(C)cc(C)c3)n2)c1 | 4 (inactive)
Cc1ccc(SC(C)c2nc(-c3cccnc3)no2)cc1 (centres undefined) | 4 (inactive)
COc1ccc(-c2nnc(SCC(=O)OCc3ccccc3)o2)cc1 | 4 (inactive)
